Screens (PubChem)
RGS12 GoLoco inh-1: inhibitors of human Gai1-RGS12 GoLoco interaction (red fluorophore) | Gai1:RGS12 GoLoco peptide FP, rhodamine, 10 min | P63096 | 0.44% of 230,000 active | Potency, µM (doses to about 61.6 µM), for the others: at the top dose activity, negative = inhibition, most hits filed as inhibitors; active = well fitted inhibition curve with a large enough effect, not every such curve was filed as active; inactive = no such curve, though single readings can be large or run the other way; also: potency is read from the fitted curve at half-maximal effect; % is scaled to controls: 0 for no effect and ±100 for the full control effect; nearly all actives have a fitted effect of over 30% in size
Target sequence (P63096 whole entry, looked up): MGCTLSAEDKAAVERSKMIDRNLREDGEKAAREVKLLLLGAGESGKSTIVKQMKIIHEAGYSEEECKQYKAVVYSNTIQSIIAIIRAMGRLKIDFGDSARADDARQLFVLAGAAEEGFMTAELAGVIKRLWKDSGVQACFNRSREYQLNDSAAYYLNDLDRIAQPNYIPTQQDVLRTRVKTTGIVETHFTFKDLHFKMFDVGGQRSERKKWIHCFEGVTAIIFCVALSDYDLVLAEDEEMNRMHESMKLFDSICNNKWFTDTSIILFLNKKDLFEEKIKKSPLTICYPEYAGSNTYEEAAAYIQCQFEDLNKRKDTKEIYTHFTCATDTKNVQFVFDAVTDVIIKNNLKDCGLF
KAT2A inh: inhibitors of human GCN5L2 histone acetyltransferase | Q92830 | GCN5L2 HAT assay, ThioGlo1 CoA-SH fluorescence | Potency, µM (highest dose often 58.9 µM), for the others: top-dose activity change, negative = inhibition, most hits filed as inhibitors | 0.21% of 390,000 active | AID 504327; also: potency is read from the fitted curve at half-maximal effect; % is scaled to controls: 0 for no effect and ±100 for the full control effect
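ThioGlo1-coupled HAT assay: 20nM GCN5L2, 70uM acetyl-CoA, 75uM H3(1-25) peptide, pH 7.5. Fluorescence read at 340/540nm at start and after 20 min at room temperature.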
Vif-APOBEC3G blk: Vif-A3G binding inhibition; HeLa A3G-eYFP + Vif (tagged APOBEC3G with the HIV-1 protein that degrades it), YFP fluorescence, overnight; Q9HC16; 0.076% of 410,000 active; AID 602310; Potency, µM (titrated, usually from 46.1 µM), without a hit: at the highest dose activity, negative = active, most hits filed as inhibitors; also: potency is read from the fitted curve at half-maximal effect; % is scaled to controls: 0 for no effect and ±100 for the full control effect; nearly all actives have a fitted effect of over 60% in size
Target sequence (Q9HC16 whole entry, looked up): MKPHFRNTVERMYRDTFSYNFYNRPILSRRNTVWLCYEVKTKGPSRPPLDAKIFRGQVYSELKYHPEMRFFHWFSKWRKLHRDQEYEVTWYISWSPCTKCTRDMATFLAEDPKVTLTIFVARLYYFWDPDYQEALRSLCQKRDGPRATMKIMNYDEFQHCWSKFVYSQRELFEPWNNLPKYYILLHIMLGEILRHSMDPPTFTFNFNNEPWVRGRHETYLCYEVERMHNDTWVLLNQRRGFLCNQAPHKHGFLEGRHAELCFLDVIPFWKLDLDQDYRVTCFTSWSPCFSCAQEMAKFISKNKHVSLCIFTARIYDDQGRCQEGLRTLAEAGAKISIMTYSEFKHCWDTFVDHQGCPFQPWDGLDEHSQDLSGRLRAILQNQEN
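Read-out is eYFP fluorescence (Ex 488/Em 500-530) from Vif-expressing HeLa A3G-eYFP cells; more signal means A3G escaped Vif-mediated degradation. Cells plated overnight, compound pinned in, incubated overnight at 37 deg C.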
PKM2 act: increases activity of human pyruvate kinase M2; purified PKM2, Kinase-Glo ATP luminescence, activation; response scale: 0% is enzyme alone, no compound; Potency, µM (titrated, usually from 57.5 µM), for the others: at the highest dose activation, hits mostly activators; 0.34% of 260,000 active; also: potency is read from the fitted curve at half-maximal effect; % is scaled to controls: 0 for no effect and ±100 for the full control effect; nearly all actives have a fitted effect of over 55% in size
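ATP formation by purified human PK-M2, quantified via coupled luciferase luminescence after 1 h at room temperature with 0.1 mM ADP and 0.5 mM PEP final.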
Vif-APOBEC3F blk: blocks the Vif interaction with APOBEC3F | HeLa A3F-eYFP + Vif (tagged APOBEC3F with the HIV-1 protein that degrades it), YFP fluorescence increase | Potency, µM (highest dose often 46.1 µM), inactives show at the top dose activity, negative = active | 0.2% of 390,000 active | AID 602313; also: potency is read from the fitted curve at half-maximal effect; % of control where 0% means no effect; nearly all actives have a fitted effect of over 65% in size
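Fluorescence increase (Ex 488/Em 500-530) after overnight compound treatment at 37 deg C flags inhibition of Vif-driven A3F-eYFP loss in stable HeLa A3F-eYFP/Vif cells seeded overnight beforehand.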
IL-2 act: activates IL-2 in a cell-based reporter assay; IL-2 activation reporter assay, cell-based qHTS; stimulated with anti-CD3/CD4/CD28 beads; in transgenic mouse T cells; 0.065% of 360,000 active; activation, % (series mostly up to about 46 µM); AID 652025; in the data active = activation above about 50%; inconclusive = mostly about 30% to 49%; also: 0% is about no effect
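Readout is EGFP and DsRed signal by fluorescent plate cytometry after 18 h at 37 degrees C. Transgenic mouse T cells (750/well) received compound for 60 min before bead stimulation (anti-CD3, anti-CD4, anti-CD28); memory T cells served as non-tolerant control.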
RGS12 GoLoco inh-2: RGS12 (human) GoLoco motif inhibition, red FP; shares compounds with RGS12 GoLoco inh-1; Gai1/rhodamine-RGS12 GoLoco peptide fluorescence polarization; Potency, µM (titrated, usually from 57.1 µM), for inactives: top-dose activity, negative = inhibition, hits mostly inhibitors; 50% of 110 active; AID 2390
HeLa viability: reduces HeLa cell viability in PKM2 activator counter-screen. shares compounds with PKM2 act. HeLa viability, CellTiter-Glo ATP luminescence, 24 h. activity change, negative = cytotoxicity, % at 57.5 µM. 230 tested, under 10 active; also: % of control where 0% means no effect
* = called active by the depositor; ? = inconclusive; · = no result shown; ! = a repeat was not active; [ ] = remark or other dose. Rows were chosen to be rich in hits. Some 0.77% of all compounds tested hit in one or more screens of this group. Unless noted, calls follow the shape of the dose curve; as a rule, active = well fitted curve in the direction sought with a large enough effect; inconclusive = small, poorly fitted or top-dose-only effect, or another doubt; inactive = no such curve, though single readings can be large; an effect the other way counts as inactive or inconclusive.

SMILES | RGS12 GoLoco inh-1 | KAT2A inh | Vif-APOBEC3G blk | PKM2 act | Vif-APOBEC3F blk | IL-2 act | RGS12 GoLoco inh-2 | others
COc1ccc(C(=O)N/N=C/c2ccc(N3CCOCC3)o2)cc1OC | -26% | -24% | 5% | 2.5µM* | 4% | -3 | · | HeLa viability=1
COc1ccc(OC)c(CCNC(=O)Cn2sc3nc(C)cc(C)c3c2=O)c1 | 11µM* | ? | · | -7% | · | · | 4µM*
Cc1ccccc1-n1nnnc1SCc1cc(=O)n2ccsc2n1 | -11% | 1% | -1% | 0.79µM* | -2% | 0 | · | HeLa viability=-20
O=S(=O)(c1ccc2c(c1)OCCO2)C1CCN(S(=O)(=O)c2c(F)cccc2F)CC1 | · | · | · | · | · | · | · | HeLa viability=?
CC(C)n1c(C(F)(F)F)nc2cc(C(=O)N3CCOCC3)ccc21 | · | -9% | 0% | · | -50% | -6 | ·
CCS(=O)(=O)Nc1ccc(C2=NN(C(=O)c3ccco3)C(c3ccco3)C2)cc1 (centres undefined) | · | -12% | ? | · | -4% | -3 | ·
COc1ccc(Cn2ncc3c4sc(C)cc4n(C)c3c2=O)cc1 | · | · | · | · | · | · | · | HeLa viability=3
Cc1ccc(-c2cc(C(=O)NCc3cccnc3)no2)cc1 | 6% | -4% | 3% | 2% | -2% | 1 | ·
COc1cc2c(cc1OC)-c1cc(NC3CCCCC3)nc(=O)n1CC2 | 9% | -5% | -6% | 0% | 4% | 0 | ·
Cc1[nH]c2ccccc2c1C(=O)CN1CCN(C2CCCCC2)CC1 | 1.8µM* | 4% | · | 4% | · | · | ?
C(=Cc1cnnc2ccccc12)c1ccccc1 | · | · | 1% | · | 0% | -1 | ·
COc1ccc(Cn2ncc3c4sc(C)cc4n(C)c3c2=O)cc1F | · | · | · | · | · | · | · | HeLa viability=11
CC(=O)OCCCCCCCCCCC[N+]1(C)CCCCC1 | 11% | -10% | 3% | 0% | 1% | 0 | ·
Nc1cc(N)nc(SCC(=O)Nc2ccc(Br)cc2Cl)n1 | 6.3µM* | 0% | -2% | 26% | -10% | -1 | ?
C=CCOC(=O)C1=C(C)NC(C)=C(C(=O)OCC=C)C1c1cn(-c2ccccc2)nc1-c1ccco1 | 3% | -4% | 8.9µM* | 3% | -13% | 8 | ·
Cc1cc(=O)[nH]c2ccc(S(=O)(=O)Nc3ccc(O)cc3)cc12 | · | 2% | -5% | 2.2µM* | -12% | 1 | · | HeLa viability=-6
COc1ccc(CSCC(=O)N/N=C/c2ccc(OCC(=O)N3CCCCC3)cc2)cc1 | 3.5µM* | -12% | -1% | -4% | -1% | 0 | ?
CCCCCCCCCCCCC(O)C(=O)O (centres undefined) | -1% | -21% | · | · | · | · | ·
COc1cc(OC)cc(C(=O)Nc2ccccc2-c2nc3ccccc3s2)c1 | · | 0% | 0% | · | 0% | · | ·
O=C(CSc1ccccc1)Nc1ccccc1C(=O)N1CCCC1 | 2% | 0% | -1% | -5% | 1% | 0 | ·
CCCCCN1CC(=O)N2Cc3[nH]c4ccccc4c3C[C@H]2C1=O | · | -4% | 1% | · | -7% | 0 | ·
O=S(=O)(NCCCNS(=O)(=O)c1c(F)cccc1F)c1ccc2c(c1)OCCO2 | · | -2% | 1% | · | -4% | 0 | · | HeLa viability=-2
CN1C(=O)/C(=C/c2ccccc2OCc2ccccc2)NC1=S | -2% | -8% | -1% | -1% | 1% | 2 | ·
S=c1nc(-c2cccc(Cl)c2)[nH][nH]1 | 18% | -17% | 2% | -9% | ? | 1 | ·
O=C(C1CCC1)N1CCc2cc(S(=O)(=O)Nc3ccc4c(c3)OCO4)ccc21 | 6% | -12% | 1% | 2.8µM* | 1% | -3 | · | HeLa viability=-27
SMILES | RGS12 GoLoco inh-1 | KAT2A inh | Vif-APOBEC3G blk | PKM2 act | Vif-APOBEC3F blk | IL-2 act | RGS12 GoLoco inh-2 | others
Cn1c(SCC(=O)Nc2ccc3c(c2)oc2ccccc23)nnc1-c1ccccc1 | 3.5µM* | -18% | -7% | -5% | 3% | 0 | 7.9µM*
CNc1c([N+](=O)[O-])cnn1-c1ccc(Cl)cc1 | 12% | ? | -6% | 7.9µM* | -3% | -3 | · | HeLa viability=8
C[C@H]1c2cccc(O)c2C(O)=C2C(=O)[C@]3(O)C(O)=C(C(N)=O)C(=O)[C@@H](N(C)C)C3[C@@H](O)C21 (some centres undefined) | · | -5% | -2% | · | 2% | 0 | ·
Cc1cc2c(s1)c1cnn(Cc3ccc(C(C)C)cc3)c(=O)c1n2C | · | · | · | · | · | · | · | HeLa viability=-7
COc1ccc(NS(=O)(=O)c2ccc3c(c2)NC(=O)CO3)cc1 | 4% | -3% | 0% | 13% | -3% | 0 | ·
O=C(CSc1nnc(-c2cccnc2)n1Cc1ccco1)NCc1ccc2c(c1)OCO2 | 3% | 2% | -5% | 5% | -3% | 2 | ·
O=C(OCCN1CCOCC1)C(c1ccccc1)c1ccccc1 | 1% | -2% | 0% | -1% | -5% | -4 | ·
Cc1cc(C(=O)CSc2nc(N)cc(=O)[nH]2)c(C)n1CCc1ccc(F)cc1 | 3% | -2% | 8% | -4% | 0% | 0 | ·
Cc1cccc(N2C(=O)C(Cl)=C(N3CCOCC3)C2=O)c1 | -3% | -1% | -2% | ? | -8% | 1 | ·
CCOc1cc2[nH]c(=O)n(CCCN3CCCC3=O)c(=O)c2cc1OCC | 4% | 5% | 4% | 0% | 7% | -2 | ·
O=c1[nH]c(/C=C/c2ccc(Br)cc2)nc2ccccc12 | · | 2% | 0% | · | 4% | -1 | ·
O=C(CCc1nnc(CCC2CCCCC2)o1)NCCc1ccccn1 | 7% | 0% | -3% | 4% | -8% | 0 | ·
Cc1cc2c(s1)c1cnn(Cc3cc(C(F)(F)F)cc(Cl)c3F)c(=O)c1n2C | · | · | · | · | · | · | · | HeLa viability=14
Cc1cc2c(s1)c1cnn(Cc3ccc(C(F)(F)F)cc3)c(=O)c1n2C | · | · | · | · | · | · | · | HeLa viability=7
COc1cccc(S(=O)(=O)Nc2ccc(C(=O)N3CCN(C(=O)c4ccco4)CC3)cc2)c1 | 3% | -5% | 6% | 1.4µM* | -8% | -3 | · | HeLa viability=-2
CC1(C)CC(=O)CC(=Nc2ccc3[nH]c(=O)[nH]c3c2)C1 | 4% | -4% | -1% | -4% | -3% | 0 | ·
CCc1ccc2[nH]c(=O)c(-c3ccccc3)c(O)c2c1 | · | -22% | -13% | 4% | -4% | -3 | ·
O=C(CC1SC(=Nc2ccc3c(c2)OCCO3)NC1=O)Nc1ccc(F)cc1F (centres undefined) | 0% | 0% | -9% | -4% | -1% | 3 | ·
COc1ccc(NC(C)=[N+](C)CCNS(=O)(=O)c2ccc(Cl)cc2)cc1Cl | · | -19% | 0% | -2% | 4% | 0 | ·
Cc1cc(C)n2nc(SCc3cc(=O)oc4ccc5ccccc5c34)nc2n1 | 0% | 3% | 0% | 2.8µM* | 6% | -2 | · | HeLa viability=0
